Results on 29 compounds are retold here after PubChem BioAssay.

The subject of this test is Plasmodium falciparum Sir2 (PF13_0152, Sir2A). Put plainly: Plasmodium falciparum Sir2A binding compounds – biochemical, small-molecule microarray, 635 nm fluorescence, primary screen (AID 1098).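 Further: score merges spot fluorescence intensity with its signal-to-noise ratio.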 The settings on record: fluorescence 635 nm, higher = more signal.
Consider `CC(C)CN1CCc2nc(-c3ccccc3)c3c(c2C1)CO[C@@H](C)C3`, for which the composite z-score is 0.639. To `COCC#Cc1ccc([C@@H]2N[C@H](C(=O)O)CC[C@H]2C)cc1` belongs -0.331; to `C[C@@H](c1ccccc1)N1C(=O)[C@H]2[C@H]3[C@H](O)[C@H](O)CC(=NOC[C@@H](O)COCc4ccco4)[C@H]3CC[C@H]2C1=O`, 0.975. For the compound `CCOC(=O)[C@H](CC(C)C)NC(=O)CCC1CC(OC(=O)NCc2ccc3c(c2)OCO3)CC2(CCCC(COC(=O)NCCc3ccc(Cl)cc3)O2)O1` (some centres undefined), the composite z-score is 0.193. Compound `C#CCCCON=C1C[C@@H](O)[C@@H](O)[C@@H]2[C@@H]3C(=O)N(C4CCCCC4)C(=O)[C@@H]3CC[C@@H]12` gave a composite z-score of 0.369.

The compound `CC(C)=CCCC(C)=CCON=C1C[C@@H](O)[C@@H](O)[C@@H]2[C@@H]3C(=O)N(c4cccc(Oc5ccccc5)c4)C(=O)[C@@H]3CC[C@H]12` had a composite z-score of 0.0643.

`COc1ccc(O[C@H]2C=C[C@@H](C#Cc3ccccc3)O[C@@H]2CO)cc1`: the composite z-score was 0.544.

In turn, `CCCNC(=O)OC[C@H]1O[C@H](CCON=C[C@@H](NS(=O)(=O)c2ccc(C)cc2)[C@H](C)C=CCC(=O)OC)C=C[C@@H]1Oc1ccc(OC)cc1` displayed a composite z-score of -0.289. The compound `COC(=O)[C@H](C)NC(=O)CCC1CC(OC(=O)NCc2cccc3ccccc23)CC2(CCCC(COC(=O)NCCCN3CCCC3=O)O2)O1` (some centres undefined) displayed a composite z-score of 0.666. With `COC(=O)[C@H](C)NC(=O)CCC1CC(OC(=O)NCCc2ccc(F)cc2)CC2(CCCC(COC(=O)NCC3CCCCC3)O2)O1` (some centres undefined), the composite z-score stood at 0.662. The value for `COC(=O)[C@H](C)NC(=O)CCC1CC(OC(=O)NCc2ccc3c(c2)OCO3)CC2(CCCC(COC(=O)NCCc3ccc(Cl)cc3)O2)O1` (some centres undefined) was 0.207; that for `COc1ccc(COC(=O)NN=C2C[C@@H](O)[C@@H](O)[C@@H]3[C@@H]4C(=O)N([C@@H](C)c5ccccc5)C(=O)[C@@H]4CC[C@@H]23)cc1` was 0.397; that for `COc1ccc(O[C@H]2C=C[C@@H](c3ccccc3)O[C@@H]2COC(=O)CCC(C)=NOC[C@@H](O)COCc2ccco2)cc1` was -1.47.

Compound `CCN1C(=O)[C@H]2[C@H]3[C@H](O)[C@H](O)CC(=NOCC(C)C)[C@H]3CC[C@H]2C1=O` gave a composite z-score of 0.301.

`CC(=O)OC[C@H]1O[C@H](C#CCC2CCCCC2)C=C[C@@H]1OC(C)=O` returned a composite z-score of 1.26.

In turn, `CCN1C(=O)[C@H]2[C@H]3[C@H](O)[C@H](O)CC(=NOC[C@@H](O)[C@H]4O[C@@H]5OC(C)(C)O[C@@H]5[C@H]4O)[C@@H]3CC[C@H]2C1=O` returned a composite z-score of 1.03.

Compound `C[C@@H]1CC[C@@H](C(=O)O)N[C@H]1c1cccc(N2CCOCC2)c1` had a composite z-score of 0.168. To `CCOC(=O)NN=C1C[C@@H](O)[C@@H](O)[C@@H]2[C@@H]3C(=O)N(c4ccc(F)cc4F)C(=O)[C@@H]3CC[C@H]12` belongs -0.304; to `CCC1=NOC(CCC2CC(OC(=O)NCc3cccc4c3OCO4)CC3(CCCC(COC(=O)NCCc4ccc(Cl)cc4)O3)O2)C1` (centres undefined), 0.354; to `CCOC(=O)CCN1C(=O)[C@H]2[C@H]3[C@H](O)[C@H](O)CC(=NO[C@@H]4O[C@H](CO)[C@@H](O)[C@H](O)[C@H]4O)[C@@H]3CC[C@H]2C1=O`, 0.839. To `CCOC(=O)[C@H](CC(C)C)NC(=O)CCC1CC(OC(=O)NCc2ccc3c(c2)OCO3)CC2(CCCC(COC(=O)NCc3ccccc3)O2)O1` (some centres undefined) belongs 0.58; to `CC(C)C(=O)N[C@H]1CCCN1C(=O)C=Cc1ccccc1`, 0.0571; to `COC(=O)[C@H](C)NC(=O)CCC1CC(OC(=O)NCc2cccc3ccccc23)CC2(CCCC(COC(=O)NCc3ccccc3)O2)O1` (some centres undefined), 0.537. For `CCOC(=O)[C@H](CC(C)C)NC(=O)CCC1CC(OC(=O)NCCc2ccc(F)cc2)CC2(CCCC(COC(=O)NCc3cccc4ccccc34)O2)O1` (some centres undefined), the composite z-score came to 0.66. To `COC(=O)CC=C[C@@H](C)[C@@H](C=NOC(C)CN1CCCCc2nc(C)c(C)cc21)OC` (some centres undefined) belongs 0.519; to `CCN1C(=O)[C@H]2[C@H]3[C@H](O)[C@H](O)CC(=NOC[C@@H](O)COCc4ccco4)[C@H]3CC[C@H]2C1=O`, 0.667.

`COCCNC(=O)OCC1CCCC2(CC(OC(=O)NCc3cccc4ccccc34)CC(CCC(=O)N[C@@H](C)C(=O)OC)O2)O1` (some centres undefined) showed a composite z-score of 0.798. The value for `CC(=O)OC[C@H]1O[C@@H](ON=C(C)CCN2CCCCc3nc(C)c(C)cc32)[C@H](OC(C)=O)[C@@H](OC(C)=O)[C@@H]1OC(C)=O` was 0.834. The value for `O=C1C=C[C@@H](O)[C@@H]2[C@@H]3C(=O)N(c4cccc(Oc5ccccc5)c4)C(=O)[C@@H]3CC[C@@H]12` was 0.378.
